G9a inh: G9a (human) methyltransferase inhibition; Potency, µM (highest dose often 102 µM), without a hit: top-dose activity, negative = inhibition, hits mostly inhibitors; actives 8.8% (n = 350,000); Q96KQ7; AID 504332; G9a H3K9 monomethylation, AlphaScreen, 2 h; further: potency means the concentration at half of the fitted maximal effect; on the % scale 0 is the no-effect control and ±100 the full control effect; nearly all actives have a fitted effect of over 75% in size
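Methyltransferase reactions run at room temperature for 2 h (20 nM enzyme, 500 nM biotin-H3K9 peptide, 20 uM SAM) after a 15 min compound preincubation; product detected by AlphaScreen beads and anti-H3K9me1 antibody.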
Six1-Eya2 blk: Six1/Eya2 interaction inhibition | Q15475+O00167 | activity change, % (no concentration beside the values) | actives 0.56% (n = 360,000) | AlphaScreen GST-Six1/His-Eya2 binding, biochemical; hits give low values; in the data active means activity change below about -65%; inconclusive means mostly about -30% to -63%; further: on the % scale 0 is the no-effect control and ±100 the full control effect
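GST-Six1 + His-Eya2 (5X stock: 250/500 nM); Tris pH 8.0, 300 mM NaCl, 0.05% BSA, 0.02% Tween 20; GSH donor/Ni acceptor beads; 1 h 37 °C dark; AlphaScreen readout.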
JMJD2A Tudor inh: JMJD2A Tudor domain (human) inhibition | O75164 | AlphaScreen JMJD2A-Tudor / H3K4me3 peptide binding | actives 4.4% (n = 390,000) | Potency, µM (top dose mostly 114 µM), for the others: at the top dose activity change, negative = inhibition, most hits filed as inhibitors; further: potency means the concentration at half of the fitted maximal effect; on the % scale 0 is the no-effect control and ±100 the full control effect; nearly all actives have a fitted effect of over 50% in size
HP1b binding inh: HP1-beta chromodomain-methylated histone interaction inhibition. Potency, µM (top dose mostly 114 µM), without a hit: at the highest dose activity change, negative = inhibition, most hits filed as inhibitors. actives 0.56% (n = 390,000). AlphaScreen HP1-beta / biotin-H3K9me3 peptide binding. P83916; further: potency means the concentration at half of the fitted maximal effect; nearly all actives have a fitted effect of over 70% in size
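HP1-beta protein (50 nM final) preincubated 30 min at room temperature with biotinylated H3(1-18)K9me3 peptide (50 nM) in PBS pH 7.4, 0.01% Tween-20, then compound added for 30 min. AlphaScreen streptavidin donor/nickel chelate acceptor beads (10 ug/mL final), 30 min dark, luminescence read.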
BAZ2B block: blocks human BAZ2B; Q9UIF8; AlphaScreen BAZ2B-H3K14Ac peptide displacement; Potency, µM (series often up to 114 µM), for inactives: at the top dose activity change, negative = inhibition, actives largely listed as inhibitors; actives 4.4% (n = 360,000); further: potency means the concentration at half of the fitted maximal effect; on the % scale 0 is the no-effect control and ±100 the full control effect; nearly all actives have a fitted effect of over 60% in size
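AlphaScreen displacement: compounds (up to 110uM) incubated 30 min at room temperature with a preformed 50 nM BAZ2B/50 nM biotinylated H3K14Ac peptide complex in PBS pH 7.4 with Tween-20. Donor and acceptor beads at 10 ug/mL final added, 20 min light-protected before reading.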
CtBP-E1A blk: blocks the CtBP interaction with E1A | AlphaScreen GST-E1A/His-CtBP binding, 1536-well; hits give low values | activity change, % (test concentration not listed) | actives 0.49% (n = 340,000) | AID 651724; in the data active means activity change below about -65%; inconclusive means mostly about -30% to -63%; further: on the % scale 0 is the no-effect control and ±100 the full control effect
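Steps: dispense buffer (Tris pH 8.0, NaCl 300 mM, TCEP 1 mM, BSA, Tween 20); add 5X protein mix (GST-E1A, His-CtBP, 125 nM each); pin 23 nL compound; 2 h at 37 °C, dark; add 5X beads (50 ug/mL); 1 h; read.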
Numbers without * were called inactive; u = inconclusive; x = not tested or not shown; [ ] = dose if it differs, or a comment. Rows were chosen to be rich in hits. Some 10% of all compounds tested hit in one or more screens of this group. Unless noted, the call rests on the fitted dose curve; in most records, active means well fitted inhibition curve with a large enough effect; inconclusive means small, poorly fitted or top-dose-only effect; inactive means no such curve, though single readings can be large or run the other way.

SMILES	G9a inh	Six1-Eya2 blk	JMJD2A Tudor inh	HP1b binding inh	BAZ2B block	CtBP-E1A blk
O=C(NC1(C(F)(F)F)Oc2ccccc2O1)N1CCCC1	6.3µM*	-1	u	48%	-6%	4
O=C1C2CC=CCC2C(=O)N1c1ncn[nH]1 (centres undefined)	-28%[59 µM]	0	-13%	6%	u	-6
Nn1cnnc1N/N=C\c1ccc(-c2ccccc2[N+](=O)[O-])o1	35µM*	u	u	-14%	u	0
Cc1cccc(-c2cc(NC(=O)COc3ccccc3F)n(-c3ccccc3)n2)c1	4%[59 µM]	x	-3%	29%[57 µM]	7%	x
CCOC(=O)c1ccc(NS(=O)(=O)c2ccc3c(c2)CCN3C(=O)CC)cc1	u	x	-16%	10%	-14%	x
O=C(NCc1ccco1)c1cc(NS(=O)(=O)c2cccc([N+](=O)[O-])c2)ccc1O	50µM*	-28	-36%	-24%	u	-23
CCOC(=O)c1cc(OC(=O)c2cc(OC)c(OC)c(OC)c2)n(-c2ccccc2)n1	-1%[59 µM]	x	-18%	35%	-21%	x
O=C(Nc1ccncc1)c1cccc(S(=O)(=O)N2CCN(c3ccc(F)cc3)CC2)c1	u	-27	u	-23%	u	-20
COC(=O)c1ccc2nc(NC(=O)COC(=O)CSc3nc(C)cc(C)n3)sc2c1	13µM*	-5	-6%	30%	u	-21
C[C@]12O[C@H](C[C@]1(O)CO)n1c3ccccc3c3c4c(c5c6ccccc6n2c5c31)CNC4=O	-25%[12.7 µM]	x	x	x	x	x
Cn1cccc1Cc1nnc(SCC(=O)N2CCCCCC2)n1CCc1ccccc1	50µM*	-5	-19%	44%	-35%	-2
O=C1COc2ccc(C(=O)CSc3nnc(Cc4cccs4)n3-c3ccccc3)cc2N1	79µM*	-22	3%[57.1 µM]	18%	2%	-28
Cc1ccc(NC(=O)CN2C(=O)CNC2=O)cc1	-4%	0	-3%	17%	u	-6
C=CCNC(=O)/C(C#N)=C/c1ccccc1[N+](=O)[O-]	u	18	-3%	33%	-6%	0
CCCNC(=O)c1noc2c1CCc1cc(OC)ccc1-2	7%	3	-18%[11.4 µM]	20%	2%	0
CN(Cc1cccs1)c1ncnc2ccc(-c3ccc4cn(C)nc4c3)cc12	x	x	-25%	x	x	x
C#CCSc1nnc(CNS(=O)(=O)c2ccc(Br)cc2)n1C	5%	22	9%	34%	-10%	7
O=C(c1ccc(-c2ccc([N+](=O)[O-])cc2Cl)o1)N1CCOCC1	45µM*	10	-6%	22%	-35%	3
N#Cc1ccc(S(=O)(=O)N2CCN(S(=O)(=O)c3ccc4c(c3)OCCO4)CC2)cc1	x	x	-2%	x	x	x
O=C(O)C1CC(C(=O)O)SS1 (centres undefined)	x	-8	32µM*	-6%	x	0
C[C@@H](O)[C@@H]1NC(=O)c2cc([N+](=O)[O-])cc(I)c2NCC[C@@H](C(N)=O)NC(=O)CNC1=O	50µM*	-2	-21%	25%	-4%	-17
c1coc(CNc2ncnc3c2oc2ccccc23)c1	56µM*	-1	-20%	-10%	u	2
Cc1ccc(/C=C/c2onc(C)c2S(=O)(=O)N2CCC(C(=O)NCc3ccc(Cl)cc3)CC2)cc1	12%[59 µM]	x	-2%	24%[57 µM]	2%	x
Cc1ccc(C2C=C(c3ccccc3)Nc3nc(N4C(=O)CCC4=O)nn32)cc1 (centres undefined)	u	-6	79µM*	13%	50µM*	-2
N#C/C(=C/c1ccc(N2CCOCC2)o1)c1ccc(Br)cc1	7.9µM*	-2	56µM*	u	45µM*	-2
SMILES	G9a inh	Six1-Eya2 blk	JMJD2A Tudor inh	HP1b binding inh	BAZ2B block	CtBP-E1A blk
Cn1cnc2cc(NCc3ccccc3Cl)ccc21	50µM*	-8	u	-7%	-31%	-5
CCCN(C(=O)CSCc1c(C)noc1C)c1c(N)n(Cc2ccccc2)c(=O)[nH]c1=O	45µM*	6	-15%	-14%	3%	2
O=C(CSc1ncnc2c1oc1ccccc12)NCc1ccco1	14µM*	-2	-32%	4%	50µM*	9
O=S(=O)(O)c1cc(O)c2cc(Nc3ccccc3)ccc2c1	x	-28	14µM*	35µM*	x	6
COc1cccc(C(=O)NCc2nc(-c3ccccc3)no2)c1OC	1%[59 µM]	x	-6%	37%	0%	x
COc1cccc(Nc2nnc(SCc3nc4ccccc4s3)s2)c1	10µM*	-10	-27%	13%	-31%	-5
O=C(CCCN1C(=O)/C(=C\c2ccco2)SC1=S)Nc1ccc(O)cc1C(=O)O	10µM*	u	22µM*	25µM*	14µM*	-28
Cc1cc(C)cc(NC(=O)CSCc2cc(=O)c3cc(Cl)ccc3[nH]2)c1	25%[59 µM]	x	-17%	18%[57 µM]	4%	x
Cc1cnc(=O)[nH]c1SCc1ccc([N+](=O)[O-])cc1	63µM*	-1	-29%	12%	u	x
O=C(Cc1ccc(Br)cc1)N1CCCCCC1	7%[12.7 µM]	5	-4%	39%	4%	4
CCOc1ccc(OCCOCCNCCOC)cc1	u	4	10µM*	6%	-32%	1
CCn1c(SCC(=O)OC)nc2sc3c(c2c1=O)CCC3	x	-9	50µM*	u	50µM*	-8
Cc1cc(OCC(=O)N2CCC(c3nc4ccccc4s3)CC2)ccc1Cl	3%[59 µM]	x	-13%	21%	11%	x
OC(c1ccccc1)c1nc2ccccc2n1Cc1c(F)cccc1Cl (centres undefined)	-28%[59 µM]	x	-26%	44%	-33%	x
CCc1ccc(NC(=O)Cn2ccn(-c3ccc(OC)cc3)c(=O)c2=O)cc1	-29%[59 µM]	x	4%	66%	9%	x
O=C(CC1N=C2c3ccccc3N=C(SCC(=O)Nc3ccccc3F)N2C1=O)NCc1ccc2c(c1)OCO2 (centres undefined)	13µM*	x	-25%	14%	u	x
S=c1[nH]nc(-c2ccc(Cl)cc2)n1/N=C/c1ccco1	0.89µM*	-11	40µM*	-4%	-26%	-11
Cc1ccc(O)c(C2=NNC(O)(C(F)(F)F)C2)c1 (centres undefined)	56µM*	0	-13%	23%	11%	-3
CN(C)c1ccc(NC(=O)CSc2nc3ccccc3c(=O)n2CC2CCCO2)cc1 (centres undefined)	u	0	-13%	-10%	-18%	0
CC(=O)OC(C[N+]1(C)CCCCCC1)c1ccccc1 (centres undefined)	-12%	7	-6%	23%	2%	x

Screening data deposited in PubChem by National Center for Advancing Translational Sciences (NCATS).
